Rows were chosen to be rich in hits. Some 18% of all compounds tested hit in one or more screens of this group.
Six1-Eya2 blk: Six1/Eya2 interaction inhibition; Q15475+O00167; AlphaScreen GST-Six1/His-Eya2 binding, biochemical; hits give low values; activity change, % (concentration not given with the values); 360,000 compounds, 0.56% hits; in the data active = activity change below about -65%; inconclusive = mostly about -30% to -63%
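Six1/Eya2 binding was read as AlphaScreen signal after compounds were pinned into GST-Six1 plus His-tagged Eya2 (5X stock 250/500 nM) in pH 8.0 Tris/NaCl/TCEP buffer, beads added, then incubated 1 h, 37 C, dark.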
DT40 TDP1 CPT: DT40-hTDP1 cell growth loss with CPT | 420,000 compounds, 12% hits | Potency, µM (top dose mostly 46.2 µM), for inactives: at the top dose activity change, negative = growth inhibition, hits mostly inhibitors | AID 686979 | chicken DT40 Tdp1-/-;hTDP1 cells + 20 nM CPT, ATP luminescence, 48 h; also: potency is read from the fitted curve at half-maximal effect; nearly all actives have a fitted effect of over 55% in size
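Cell growth measured by CellTiter-Glo luminescence after a minimum 48 h, 37 C compound exposure with 20 nM CPT in Tdp1-knockout DT40 cells stably expressing hTDP1, seeded 400/well; qHTS titration format.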
TDP1 block: TDP1 (human) enzyme inhibition; AID 485290; recombinant TDP1, AlphaScreen DNA substrate cleavage; 350,000 compounds, 0.28% hits; Q9NUW8; Potency, µM (doses to about 130 µM), inactives show at the highest dose activity change, negative = inhibition, actives largely listed as inhibitors; also: potency is read from the fitted curve at half-maximal effect; nearly all actives have a fitted effect of over 40% in size
Target sequence (Q9NUW8 whole entry, looked up): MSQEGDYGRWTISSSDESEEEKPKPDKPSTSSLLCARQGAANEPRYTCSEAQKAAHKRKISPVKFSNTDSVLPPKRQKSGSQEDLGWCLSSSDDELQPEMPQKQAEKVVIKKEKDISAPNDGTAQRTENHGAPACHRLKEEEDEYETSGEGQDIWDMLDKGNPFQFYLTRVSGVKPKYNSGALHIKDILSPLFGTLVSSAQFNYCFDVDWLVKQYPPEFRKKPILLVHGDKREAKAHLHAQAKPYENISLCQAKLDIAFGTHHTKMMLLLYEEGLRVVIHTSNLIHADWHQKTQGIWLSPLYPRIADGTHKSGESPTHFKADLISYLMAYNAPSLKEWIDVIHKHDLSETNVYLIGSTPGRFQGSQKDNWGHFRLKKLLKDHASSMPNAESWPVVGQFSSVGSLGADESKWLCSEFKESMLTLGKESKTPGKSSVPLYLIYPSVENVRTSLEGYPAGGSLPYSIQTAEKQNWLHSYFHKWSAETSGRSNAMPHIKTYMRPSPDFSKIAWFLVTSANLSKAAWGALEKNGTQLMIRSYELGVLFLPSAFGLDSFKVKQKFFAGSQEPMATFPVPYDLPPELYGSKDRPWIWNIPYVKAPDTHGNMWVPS
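Recombinant E. coli-expressed Tdp1 (1 nM) preincubated with compound 15 min at RT, then 5'-biotin/3'-phosphotyrosine-FITC DNA substrate (15 nM) added for 5 min. AlphaScreen beads (10 ug/ml) added, 10 min RT; tyrosine-FITC cleavage read as signal loss.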
CtBP-E1A blk: inhibitors of CtBP/E1A interaction; AID 651724; activity change, % (test concentration not listed); 340,000 compounds, 0.49% hits; AlphaScreen GST-E1A/His-CtBP binding, 1536-well; hits give low values; in the data active = activity change below about -65%; inconclusive = mostly about -30% to -63%
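Steps: dispense buffer (Tris pH 8.0, NaCl 300 mM, TCEP 1 mM, BSA, Tween 20); add 5X protein mix (GST-E1A, His-CtBP, 125 nM each); pin 23 nL compound; 2 h at 37 °C, dark; add 5X beads (50 ug/mL); 1 h; read.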
IL1B secr inh: inflammasome signaling inhibition, IL-1 beta readout | THP-1 LPS/ATP IL-1B secretion, AlphaLISA, 16 h; hits give low values | activity change, % at 57.5 µM | 360,000 compounds, 4.7% hits | AID 743279; in the data active = activity change below about -50%; inconclusive = mostly about -30% to -49%
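Secreted IL-1B measured by AlphaLISA bead assay after 16 h compound exposure of THP-1 cells; compounds (final up to 57.5 uM) added 1 h before LPS (250 ng/mL) and ATP (1.25 mM) stimulation; lower signal means less secretion.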
TDP1 cell noCPT: qHTS for Inhibitors of human tyrosyl-DNA phosphodiesterase 1 (TDP1): qHTS in cells in absence of CPT. DT40 Tdp1-/- hTDP1 cells, no CPT, ATP luminescence, 48 h. Potency, µM (series often up to 46.2 µM), inactives show top-dose activity change, negative = growth inhibition, actives largely listed as inhibitors. 420,000 compounds, 15% hits. AID 686978, 2013; also: potency is read from the fitted curve at half-maximal effect; nearly all actives have a fitted effect of over 55% in size
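Growth kinetics read by CellTiter-Glo luminescence after ≥48 hr at 37 °C. Cells: DT40 Tdp1-/- stably carrying human TDP1, 400 per well, compound exposure in the absence of CPT (DMSO vehicle).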
An asterisk follows results filed as active. Unless noted, calls follow the shape of the dose curve; as a rule, active = well fitted curve in the direction sought with a large enough effect; inconclusive = small, poorly fitted or top-dose-only effect, or another doubt; inactive = no such curve, though single readings can be large; an effect the other way counts as inactive or inconclusive. % is scaled to controls: 0 for no effect and ±100 for the full control effect.

For COc1ccccc1CNC(=O)CSc1ncc2c(n1)-c1ccc(Cl)cc1N(Cc1ccccc1)S2(=O)=O the results were DT40 TDP1 CPT inconclusive, TDP1 block 5.3% and TDP1 cell noCPT inconclusive.
Screening CC1=Nc2cc(C(=O)NC3CCCC3)ccc2Sc2ccc(C)cc21 returned DT40 TDP1 CPT 1.16µM*, TDP1 block 5.0% and TDP1 cell noCPT 0.92µM*.
For CC(=O)Oc1[nH]c(=O)c2cccc3c2c1CCC3 the results were Six1-Eya2 blk -5.4, DT40 TDP1 CPT inconclusive, CtBP-E1A blk 0.0, IL1B secr inh -11.2 and TDP1 cell noCPT 29.1µM*.
CC(C)CC1C(=O)N(Cc2cn(Cc3ccco3)nn2)CCS(=O)(=O)N1Cc1ccc(-c2ccc(F)cc2)cc1 (configuration not stated) was read as Six1-Eya2 blk -5.8, DT40 TDP1 CPT inconclusive, CtBP-E1A blk -11.8, IL1B secr inh -71.9* and TDP1 cell noCPT 16.4µM*.
Screening Cc1cc(C(=O)N2CCc3ccccc32)n(-c2ccccc2)n1 returned Six1-Eya2 blk 6.6, DT40 TDP1 CPT inconclusive, TDP1 block 9.8%, CtBP-E1A blk 0.8, IL1B secr inh 36.1 and TDP1 cell noCPT 18.4µM*.
For COc1cccc(CNC2CCCCCCC2)c1OC the results were Six1-Eya2 blk 0.7, DT40 TDP1 CPT 6.7%, CtBP-E1A blk 5.2, IL1B secr inh -13.3 and TDP1 cell noCPT -18.8%.
Screening CN(C)c1ccc(CNC(=O)C2CCN(S(=O)(=O)c3ccc4c(c3)CCCC(=O)N4)CC2)cc1 returned Six1-Eya2 blk -5.8, DT40 TDP1 CPT -5.7%, TDP1 block 4.1%, CtBP-E1A blk -2.8, IL1B secr inh 42.2 and TDP1 cell noCPT -3.1%.
C(=N\Nc1nc2ccccc2s1)/c1cccs1 was read as Six1-Eya2 blk -7.8, DT40 TDP1 CPT 16.4µM*, TDP1 block 3.1%, CtBP-E1A blk 0.0, IL1B secr inh inconclusive and TDP1 cell noCPT inconclusive.
CC(Oc1ccc2c(-c3ccccc3)cc(=O)oc2c1)C(=O)NCC(O)c1ccccc1 (configuration not stated) was read as Six1-Eya2 blk -0.5, DT40 TDP1 CPT inconclusive, CtBP-E1A blk 0.3, IL1B secr inh 0.0 and TDP1 cell noCPT inconclusive.
Screening CC(Oc1ccccc1F)C(=O)NNC(=O)CC(C)c1ccccc1 (configuration not stated) returned Six1-Eya2 blk 13.5, DT40 TDP1 CPT 6.7%, CtBP-E1A blk -19.6, IL1B secr inh 0.3 and TDP1 cell noCPT -3.3%.
For CCN(C(=O)c1cccc(Br)c1)c1ccccc1 the results were Six1-Eya2 blk 12.7, DT40 TDP1 CPT 0.3%, TDP1 block -2.6%, CtBP-E1A blk 0.3, IL1B secr inh -9.2 and TDP1 cell noCPT -25.1%.
Screening O=C(O)C1C2C=CC(CC2)C1C(=O)O (configuration not stated) returned Six1-Eya2 blk -20.9, DT40 TDP1 CPT -27.5%, TDP1 block 10µM*, CtBP-E1A blk -5.7, IL1B secr inh 6.4 and TDP1 cell noCPT -8.8%.
For O=c1[nH]c(SCc2nc3ccccc3c(=O)n2-c2ccccc2)nc2ccccc12 the results were Six1-Eya2 blk 9.0, DT40 TDP1 CPT 11.6µM*, TDP1 block 2.7%, CtBP-E1A blk 6.5, IL1B secr inh 13.7 and TDP1 cell noCPT inconclusive.
